Drawing on PubChem BioAssay (NCATS), this text covers Potency, outcome and activity, negative = cell killing for five compounds.

SMILES strings stand for the structures. “And” between values parts separate entries of the source, which are not always exact repeats. Equal values may be shown once. Inconclusive results are not listed. A number with no mark means an inactive call. The source made the active and inactive calls. The call rests on the fitted dose curve; in most records, active means well fitted curve in the direction sought with a large enough effect; inconclusive means small, poorly fitted or top-dose-only effect, or another doubt; inactive means no such curve, though single readings can be large; an effect the other way counts as inactive or inconclusive.

One assay has as its system MCC-13. Briefly: qHTS assay to identify novel small-molecules to repurpose for Merkel cell carcinoma treatment (AID 1296009). Further: nearly all actives have a fitted effect of over 60% in size. The following applies: MCC and control cell lines, CellTiter-Glo viability, 72 h; series mostly up to 46 µM. In outline:
(§1)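 qHTS format: cells treated with library compounds in DMSO across 8 (NPC) or 11 (MIPE) concentrations. Readout after 72 hr at 37 degree celsius was CellTiter-Glo luminescence.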
A general note: In qHTS, concentration-response curves come from the screen itself.

In another assay the test system is MCC-26. The description is as above. The following applies: MCC and control cell lines, CellTiter-Glo viability, 72 h; series mostly up to 46 µM. In outline: as §1
Background: In ATP-based viability assays light output follows the ATP content of the culture.

The subject of the next assay is MKL-1. Described as above. The following applies: MCC and control cell lines, CellTiter-Glo viability, 72 h; series mostly up to 46 µM. In outline: as §1
A further assay concerns MKL-2. The description is as above. The conditions noted are these: MCC and control cell lines, CellTiter-Glo viability, 72 h; series mostly up to 46 µM. In outline: as §1
The subject of another assay is NIH3T3. The assay is described as above. The following applies: MCC and control cell lines, CellTiter-Glo viability, 72 h; at 44.8 µM (top of the series) unless noted. In outline: as §1
A further assay concerns UISO. The assay is described as above. The following applies: MCC and control cell lines, CellTiter-Glo viability, 72 h; series mostly up to 46 µM. The essentials: as §1
For another assay, the system named is WaGa. Described as above. The conditions noted are these: MCC and control cell lines, CellTiter-Glo viability, 72 h; series mostly up to 46 µM. The essentials:
as §1

The test system of a further assay is C33A. The experiment in a line: Primary qHTS to identify gynecologic anti-cancer compounds using libraries of approved drugs and bioactive compounds (AID 1345084). Further: nearly all actives have a fitted effect of over 55% in size. The following applies: Gynecologic cancer cell panel viability, ATPlite luminescence, 48 h; series mostly up to 57.5 µM. The essentials:
(§2)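 ATP-based viability (ATPlite), 1,000 cells/well, 16 h pre-incubation, 48 h compound at 37 C, 5% CO2, 15 min RT before read.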

The subject of a further assay is CAOV3. The assay is described as above. The following applies: Gynecologic cancer cell panel viability, ATPlite luminescence, 48 h; series mostly up to 57.5 µM. In outline: as §2
A further assay concerns CASKI. The assay is described as above. The following applies: Gynecologic cancer cell panel viability, ATPlite luminescence, 48 h; series mostly up to 57.5 µM. In outline:
as §2

The subject of a further assay is Es-2. The description is as above. The following applies: Gynecologic cancer cell panel viability, ATPlite luminescence, 48 h; series mostly up to 57.5 µM. The essentials: as §2
The next assay deals with HeLa. Described as above. The following applies: Gynecologic cancer cell panel viability, ATPlite luminescence, 48 h; series mostly up to 57.5 µM. The essentials: as §2
In the next assay the test system is Hek293T. The description is as above. The following applies: Gynecologic cancer cell panel viability, ATPlite luminescence, 48 h, control line for the selectivity index; series mostly up to 57.5 µM. The essentials:
as §2

For the next assay, the system named is JEG-3. The description is as above. The conditions noted are these: Gynecologic cancer cell panel viability, ATPlite luminescence, 48 h; series mostly up to 57.5 µM. In outline: as §2
In a further assay the test system is OV90. Described as above. The conditions noted are these: Gynecologic cancer cell panel viability, ATPlite luminescence, 48 h; series mostly up to 57.5 µM. The essentials:
as §2

For a further assay, the system named is PA-1. The assay is described as above. The following applies: Gynecologic cancer cell panel viability, ATPlite luminescence, 48 h; series mostly up to 57.5 µM. The essentials: as §2
The next assay relates to SKOV3. The assay is described as above. The conditions noted are these: Gynecologic cancer cell panel viability, ATPlite luminescence, 48 h; series mostly up to 57.5 µM. In outline: as §2
The next assay deals with Tov-21-G. The description is as above. The following applies: Gynecologic cancer cell panel viability, ATPlite luminescence, 48 h; series mostly up to 57.5 µM. The essentials: as §2
The test system of a further assay is Tov112D. Described as above. The following applies: Gynecologic cancer cell panel viability, ATPlite luminescence, 48 h; series mostly up to 57.5 µM. In outline: as §2
A short description of assay [1]: Drug repurposing screens with cells derived from glioblastoma tumor samples (AID 1345199). Further: nearly all actives have a fitted effect of over 40% in size. Further: potency means the concentration at half of the fitted maximal effect. The following applies: GBM patient neurospheres viability, ATP luminescence, 48 h. In outline: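 Four patient lines of CD133+ GBM neurospheres were screened at several concentrations; hits were retested in those lines plus three slower-growing GBM lines, using 48-hour treatment and ATP-based viability.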

Setting [2] is: at 45.9 µM (top of the series), tumour line B.
[3] abbreviates: at 45.9 µM (top of the series), tumour line D.
Where [4] appears, read: at 46 µM (top of the series), tumour line A.
Setting [5] is: at 46.1 µM (top of the series), tumour line C.
On the % scale 0 is the no-effect control and ±100 the full control effect.

`O=C(O)c1ccccc1O`: the Potency entry in the assay with MCC-13, in the assay on MCC-26, in the assay with MKL-1, in the assay on MKL-2, in the assay with UISO and in the assay on WaGa was “inactive” each time. Moreover, the Potency entry in the assay on C33A, in the assay on CAOV3, in the assay with CASKI, in the assay with Es-2, in the assay with HeLa and with Hek293T was “inactive” in each case. The Potency result with JEG-3, in the assay with OV90, in the assay on PA-1, in the assay on SKOV3, with Tov-21-G and in the assay on Tov112D was “inactive” in each case. Also, the result in the assay on NIH3T3 was inactive. In addition, the activity, negative = cell killing in assay [1] (setting [2]) was -1.6% and -1.62%; in [1] (setting [3]), -9.17% and -18.2%; in assay [1] (setting [4]) it was -20.3%; in assay [1] (setting [5]), -6.51% and 1.73%.

`CC12CCC(CC1)C(C)(C)O2`: the Potency entry in the assay on MCC-13, in the assay with MCC-26, in the assay with MKL-1, with MKL-2, in the assay with UISO and with WaGa was “inactive” in each case. The Potency entry in the assay with C33A, with CAOV3, in the assay on CASKI, in the assay on Es-2, in the assay with HeLa and with Hek293T was “inactive” in each case. Moreover, the Potency result in the assay with JEG-3, in the assay with OV90, in the assay on PA-1, with SKOV3, in the assay with Tov-21-G and in the assay with Tov112D was “inactive” in each case. In the assay on NIH3T3, the result was inactive. The activity, negative = cell killing is -7.94% in assay [1] (setting [2]), 5.35% in [1] (setting [3]) and -12.5% in assay [1] (setting [5]).

Take `O=Cc1ccccc1C=O`: the Potency entry in the assay with MCC-13, in the assay with MCC-26, in the assay on MKL-1, in the assay with MKL-2, in the assay with UISO and in the assay with WaGa was “inactive” throughout. Besides, the Potency result in the assay with C33A, in the assay with CAOV3, with CASKI, in the assay with Es-2, with HeLa and in the assay with Hek293T was “inactive” throughout. The Potency entry in the assay with JEG-3, in the assay on OV90, with PA-1, with SKOV3, in the assay on Tov-21-G and with Tov112D was “inactive” throughout. For the same compound, in the assay with NIH3T3, the compound was called inactive. The activity, negative = cell killing in assay [1] (setting [5]) was -17%. The Potency in assay [1] (tumour line D) is 35.5 µM (active).

For the compound `CNC(=O)Oc1ccc2c(c1)[C@]1(C)CCN(C)[C@@H]1N2C`, the Potency entry in the assay on MCC-13, in the assay with MCC-26, in the assay with MKL-1, in the assay on MKL-2, in the assay on UISO and in the assay on WaGa was “inactive” each time. Also, the Potency entry in the assay with C33A, with CAOV3, with CASKI, with Es-2, in the assay with HeLa and with Hek293T was “inactive” in each case. The Potency result in the assay with JEG-3, in the assay with OV90, in the assay with PA-1, in the assay with SKOV3, in the assay with Tov-21-G and in the assay on Tov112D was “inactive” each time. Moreover, the result with NIH3T3 was inactive. Further, the activity, negative = cell killing is -15.9% in assay [1] (setting [2]), -13.4% in assay [1] (setting [3]) and -13.5% in assay [1] (setting [5]). Also, the Potency in assay [1] (tumour line A) is 35.5 µM (active).

Take `CCC(=O)c1ccc(O)cc1`: the Potency result in the assay with MCC-13, with MCC-26, in the assay with MKL-1, in the assay on MKL-2, in the assay on UISO and with WaGa was “inactive” throughout. For the same compound, the Potency result in the assay on C33A, with CAOV3, in the assay with CASKI, in the assay on Es-2, in the assay on HeLa and with Hek293T was “inactive” each time. The Potency result in the assay with JEG-3, with OV90, with PA-1, in the assay with SKOV3, in the assay on Tov-21-G and in the assay on Tov112D was “inactive” in each case. Further, the result in the assay with NIH3T3 was inactive. In addition, the activity, negative = cell killing in assay [1] (setting [2]) was -5.56%; in [1] (setting [3]) it was -10.1%; in [1] (setting [4]), -28.1%; in assay [1] (setting [5]), -21.6%.
